Measured values taken from PubChem BioAssay AID720488 (Milwaukee Institute for Drug Discovery, 2013).
Out of some 16,000 compounds screened, about 960 (6%) were called active. Only a selection was taken, and actives are over-represented in it overall. Values without a mark were called inactive.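 How the source made its calls: active means compound fluorescence over control fluorescence at most 0.8, a quencher, or at least a set upper limit, an enhancer; inactive means ratio between 0.8 and the set upper limit.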

Test: Cy5 fluorescence quenchers or enhancers, artefact control for HCV NS3 helicase inhibitor project, biochemical, ChemBridge library, Cy5 readout (AID 720488)
Conditions: Cy5-dT15 DNA with NS3h, at 100 µM, actives lie on both sides, signal over control mean, under 1 quenches

Row | SMILES | fluorescence interference ratio
1 | CCOC(=O)c1ccc(NC(=O)c2ccccc2OC)cc1 | 0.661 (active)
2 | COc1ccc(C(=O)Nc2ncc([N+](=O)[O-])s2)cc1OC | 0.92
3 | CCC(=O)CC(O)(c1ccccc1)C(F)(F)F (stereo not drawn) | 0.957
4 | NC(=O)NC(c1ccccc1)c1ccc(I)cc1 (stereo not drawn) | 1.01
5 | CCN1C(=O)/C(=C\c2ccc(OCc3ccccc3Cl)cc2)SC1=S | 0.997
6 | O=C(/C=N/O)NCCCNCc1ccccc1 | 1.03
7 | CCOC(=O)c1ccccc1NC(=O)/C(=C/c1cccc([N+](=O)[O-])c1)NC(=O)c1ccccc1 | 1.01
8 | C=CCN1C(=O)/C(=C\c2cc(Cl)c(O)c(Cl)c2)SC1=S | 0.772 (active)
9 | Cc1cccc(NS(=O)(=O)c2ccc([N+](=O)[O-])cc2)n1 | 0.931
10 | COc1ccc(S(=O)(=O)Nc2cc(Br)c(O)c(Br)c2)cc1 | 0.972
11 | COc1ccc(N2C(=O)C3C4C=CC(C4=C(C)C)C3C2=O)c([N+](=O)[O-])c1 (stereo not drawn) | 0.887
12 | CNC(=O)C1CC(=O)N(c2ccc(F)cc2)C1 (stereo not drawn) | 1.11
13 | COc1ccc(OC)c(N2C(=O)NC(=O)C(=Cc3ccc(C)o3)C2=O)c1 | 1.1
14 | O=C1/C(=C\c2cn(Cc3ccccc3F)c3ccccc23)SC(=S)N1c1ccc([N+](=O)[O-])cc1 | 0.998
15 | COC(=O)C1CC(OCc2ccccc2)C1 (stereo not drawn) | 0.97
16 | Cc1cccc(C(=O)Nc2cccc(NC(=O)COc3ccccc3Cl)c2)c1 | 0.946
17 | O=C(Nc1nc2ccccc2s1)c1ccc2c(c1)OCO2 | 0.992
18 | Cc1cc(Nc2cccc(C(F)(F)F)c2)n2c(nc3ccccc32)c1C#N | 1.06
19 | CSc1ccc(C=Nc2ccc(C#N)cc2)cc1 | 1.07
20 | COC(=O)c1ccc(COc2ccc3c4c(c(=O)oc3c2)CCC4)cc1 | 0.926
21 | C=C(C)Cn1c(-c2ccc([N+](=O)[O-])cc2)n[nH]c1=S | 1.03
22 | Cc1ccc(-c2cc(NC(=O)c3cccs3)n[nH]2)cc1 | 0.923
23 | Cc1cccc(OCC(=O)Nc2ccc(Cl)c(C(F)(F)F)c2)c1 | 1.07
24 | COc1ccc(C(=O)/C=C/Nc2ccc(S(=O)(=O)N=C(N)N)cc2)cc1OC | 0.963

Row | SMILES | fluorescence interference ratio
25 | CN1CCN(C(=O)c2cc3nc(-c4cccs4)cc(C(F)(F)F)n3n2)CC1 | 0.935
26 | CCN(CC)c1ccc(NC(=O)/C(=C\c2ccccc2)NC(C)=O)cc1 | 1.28 (active)
27 | O=C(NC(=S)Nc1ccc(-c2nc3cc(Cl)ccc3o2)cc1)c1ccco1 | 2.04 (active)
28 | Cc1cc(C(=O)Nc2ccccc2C(=O)O)ccc1NC(=O)CC(C)C | 1.04
29 | CCOC(=O)c1ccc(NC(=O)CN(c2cccc([N+](=O)[O-])c2)S(=O)(=O)c2ccccc2)cc1 | 0.663 (active)
30 | COc1ccc2c(c1)-c1c(ssc1=S)C(C)(C)N2C(=O)COc1ccccc1 | 0.931
31 | CCCOc1ccc(C(=O)Nc2ccc(N(CC)CC)cc2)cc1 | 1.28 (active)
32 | O=C1/C(=C\c2cccc(Br)c2)SC(=S)N1c1cccc(C(F)(F)F)c1 | 0.626 (active)
33 | CC(=O)OC(OC(C)=O)c1ccc([N+](=O)[O-])s1 | 0.829
34 | CC(C)Oc1ccc(/C=C(/NC(=O)c2ccccc2)C(=O)Nc2ccccc2)cc1 | 1.01
35 | CCc1ccccc1NC(=O)/C(=C/c1ccccc1)c1ccccc1 | 0.606 (active)
36 | O=C(Cc1ccc(Cl)cc1)Nc1nccs1 | 0.993
37 | COc1ccccc1NC(=O)CN(c1cccc([N+](=O)[O-])c1)S(=O)(=O)c1ccccc1 | 0.943
38 | O=C(NC(=S)Nc1ccc([N+](=O)[O-])cc1O)c1ccc(Br)cc1 | 0.952
39 | O=C(NCC1OCCc2ccccc21)C(c1ccccc1)c1ccccc1 (stereo not drawn) | 1.08
40 | COc1ccccc1OCC(=O)Nc1nc(-c2cccs2)c(NC(=O)c2ccccc2)s1 | 0.958
41 | CCc1ccc(N2C(=O)/C(=C/c3cc(C)n(-c4cccnc4)c3C)C(=O)NC2=S)cc1 | 1.1
42 | CC(C)CC(=O)Nc1cc(C(=O)O)cc(C(=O)O)c1 | 1.05
43 | CC(C)(C)N1C(=O)NC(=O)C(=Cc2cccs2)C1=O | 1.01
44 | COC(=O)c1ccccc1NC(=O)c1cncc(Br)c1 | 0.974
45 | O=C(CSc1ncc(-c2ccccc2)[nH]1)Nc1ccc(Br)cc1 | 0.959
46 | O=[N+]([O-])c1cccc(S(=O)(=O)NCc2ccccn2)c1 | 1.05
47 | Cc1cc(C(=O)N2CCN(c3cccc(Cl)c3)CC2)ccc1[N+](=O)[O-] | 0.957
48 | S=C1NC(c2ccccc2)=NCN1c1ccc(Br)cc1 | 0.684 (active)
